About 79,000 compounds went through this panel and 15% of them were active in at least one assay; those are over-represented in the sample as a whole. The source made the active and inactive calls. Cut-off read from the data, not from the text of the source: active = growth inhibition above about 70%; inactive = the rest.
Assays:
[1] = NCI Yeast Anticancer Drug Screen. Data for the rad52 strain (AID 147);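 note: 0% = growth of vehicle-treated control cultures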; conditions: S. cerevisiae rad52 mutant growth inhibition, active compounds read high
How it was run: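 Yeast strain carrying a DNA damage repair alteration was exposed to test compounds. Growth inhibition was measured relative to vehicle-treated controls.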

[2] = NCI Yeast Anticancer Drug Screen. Data for the wt1 strain (AID 149);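 note: 0% = growth of vehicle-treated wt1 cultures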; conditions: S. cerevisiae wt1 strain (SPY 50644) growth inhibition, active compounds read high
How it was run: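 Measured: growth of wt1 yeast under compound versus vehicle treatment, reported as inhibition.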

[3] = NCI Yeast Anticancer Drug Screen. Data for the rad50EPP+ strain (AID 151);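 note: 0% = growth of vehicle-treated control cultures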; conditions: S. cerevisiae rad50 mutant strain, active compounds read high
How it was run: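 Yeast strain carrying rad50 alteration (rad50EPP+) exposed to compounds; growth inhibition measured relative to vehicle-treated controls.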

[4] = NCI Yeast Anticancer Drug Screen. Data for the mgt1 strain (AID 153); conditions: S. cerevisiae mgt1 mutant growth inhibition, active compounds read high
How it was run: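 Yeast mgt1 strain (DNA repair/cell-cycle alteration panel) exposed to compounds; growth inhibition measured relative to vehicle-treated controls.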

[5] = NCI Yeast Anticancer Drug Screen. Data for the rad50 strain (AID 155);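 note: 0% = growth of vehicle-only cultures of the same strain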; conditions: S. cerevisiae rad50 strain growth inhibition, active compounds read high
How it was run: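 Growth of the mutant yeast was measured after compound exposure and referenced to vehicle-treated cultures.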

[6] = NCI Yeast Anticancer Drug Screen. Data for the mec2-1 strain (AID 157); conditions: S. cerevisiae mec2-1 strain, active compounds read high
How it was run: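 mec2-1 yeast strain, carrying an alteration in DNA damage repair or cell cycle control, was exposed to compounds; growth inhibition was measured relative to vehicle-treated controls.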

[7] = NCI Yeast Anticancer Drug Screen. Data for the rad14 strain (AID 159);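 note: 0% = growth of vehicle-treated control cultures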; conditions: S. cerevisiae rad14 strain growth inhibition, active compounds read high
How it was run: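 Here, inhibition of yeast growth was measured after compound exposure, using a strain with a genetic defect in DNA damage repair and vehicle-treated cultures as the reference.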

[8] = NCI Yeast Anticancer Drug Screen. Data for the sgs1 mgt1 strain (AID 161);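 note: 0% = growth of cultures given vehicle only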; conditions: S. cerevisiae sgs1 mgt1 strain, active compounds read high
How it was run: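 Compounds are added to genetically altered yeast, and growth is compared with cultures given vehicle alone to give percent inhibition.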

[9] = NCI Yeast Anticancer Drug Screen. Data for the CLN2oe strain (AID 163);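 note: 0% = growth of vehicle-only control cultures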; conditions: S. cerevisiae CLN2oe strain, active compounds read high
How it was run: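 Yeast cells carrying a defined cell-cycle control alteration were exposed to test compounds. Growth inhibition was scored against vehicle-treated control cultures.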

[10] = NCI Yeast Anticancer Drug Screen. Data for the cln2 rad14 strain (AID 165);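 note: 0% = growth equal to vehicle treated cultures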; conditions: S. cerevisiae cln2 rad14 strain, active compounds read high
How it was run: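 Yeast carrying cln2 and rad14 alterations (cell cycle control and DNA damage repair) were exposed to compounds. Growth inhibition was measured against vehicle-treated controls.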

[11] = NCI Yeast Anticancer Drug Screen. Data for the bub3 strain (AID 167); conditions: S. cerevisiae bub3 mutant strain, active compounds read high
How it was run: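 Whole-cell yeast assay. The mutant strain was incubated with compounds, and growth inhibition was determined by comparison with vehicle-treated cells.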

[12] = NCI Yeast Anticancer Drug Screen. Data for the wt2 strain (AID 169);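 note: 0% = growth of vehicle-treated yeast cultures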; conditions: S. cerevisiae wt2 strain growth inhibition, active compounds read high
How it was run: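 Yeast cells were exposed to test compounds, and growth inhibition was measured relative to vehicle-treated controls.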

[13] = NCI Yeast Anticancer Drug Screen. Data for the mlh1 strain (AID 171);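 note: 0% = growth of vehicle-treated control cultures of the same strain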; conditions: S. cerevisiae mlh1 strain growth inhibition, active compounds read high
How it was run: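 Yeast carrying a defined genetic alteration in DNA damage repair or cell cycle control were exposed to test compounds. Growth inhibition was measured relative to vehicle-treated controls.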

[14] = NCI Yeast Anticancer Drug Screen. Data for the sgs1 strain (AID 173);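 note: 0% = growth of vehicle-only control cultures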; conditions: S. cerevisiae sgs1 mutant, active compounds read high
How it was run: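 Yeast mutant strains carrying defined defects in DNA damage repair or cell cycle control were exposed to test compounds. Growth inhibition was scored against vehicle-treated controls.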

[15] = NCI Yeast Anticancer Drug Screen. Data for the mlh1 rad18 strain (AID 175); conditions: S. cerevisiae mlh1 rad18 strain growth inhibition, active compounds read high
How it was run: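 Growth inhibition of the yeast strain was measured after compound exposure and expressed relative to vehicle-treated controls. The strain carries defined defects in DNA damage repair.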

[16] = at 5.0 µM (retest, dose inferred, filed as 0.5)
[17] = at 50.0 µM (retest, dose inferred, filed as 5.0)

Measured: growth inhibition

Nc1ccc(/C=C/c2ccc3cccnc3c2)cc1
active: [11]; at 11.0 µM 85% | [11]; at 33.0 µM 94% | [11]; [17] 92% | [11]; at 50.0 µM 93.3% | [11]; at 100.0 µM 94%
inactive: [1]; at 1.2 µM -3% | [1]; at 3.7 µM -3% | [1]; at 11.0 µM -1% | [1]; at 33.0 µM 11% | [1]; at 100.0 µM 29% | [2]; at 1.2 µM 0% | [2]; at 3.7 µM -1% | [2]; at 11.0 µM -3% | [2]; at 33.0 µM -4% | [2]; at 100.0 µM -7% | [3]; at 1.2 µM -2% | [3]; at 3.7 µM 1% | [3]; at 11.0 µM 8% | [3]; at 33.0 µM 34% | [3]; at 100.0 µM 41% | [4]; at 1.2 µM 0% | [4]; at 3.7 µM 1% | [4]; at 11.0 µM -3% | [4]; at 33.0 µM -3% | [4]; at 100.0 µM 22% | [5]; at 1.2 µM 5% | [5]; at 3.7 µM 29% | [5]; [16] 5% | [5]; at 11.0 µM 23% | [5]; at 33.0 µM 14% | [5]; [17] 28% | [5]; at 50.0 µM 10.8% | [5]; at 100.0 µM 29% | [6]; at 1.2 µM -2% | [6]; at 3.7 µM -2% | [6]; [16] -1% | [6]; at 11.0 µM -3% | [6]; at 33.0 µM 1% | [6]; [17] 17% | [6]; at 50.0 µM 1.95% | [6]; at 100.0 µM 6% | [7]; at 1.2 µM 1% | [7]; at 3.7 µM 4% | [7]; at 11.0 µM 5% | [7]; at 33.0 µM 13% | [7]; at 100.0 µM 28% | [8]; [16] 3% | [8]; [17] 50% | [8]; at 50.0 µM 46.2% | [9]; at 1.2 µM 2% | [9]; at 3.7 µM 2% | [9]; at 11.0 µM 1% | [9]; at 33.0 µM -4% | [9]; at 100.0 µM 0% | [10]; [16] -5% | [10]; [17] 3% | [10]; at 50.0 µM -6.75% | [11]; at 1.2 µM 5% | [11]; at 3.7 µM 23% | [11]; [16] 24% | [12]; at 1.2 µM 1% | [12]; at 3.7 µM 8% | [12]; at 11.0 µM -2% | [12]; at 33.0 µM -4% | [12]; at 100.0 µM 9% | [13]; at 1.2 µM -1% | [13]; at 3.7 µM -1% | [13]; at 11.0 µM -1% | [13]; at 33.0 µM -2% | [13]; at 100.0 µM 21% | [14]; at 1.2 µM -1% | [14]; at 3.7 µM 1% | [14]; at 11.0 µM 3% | [14]; at 33.0 µM 20% | [14]; at 100.0 µM 46% | [15]; [16] 3% | [15]; [17] 20% | [15]; at 50.0 µM 32.8%

CC1(C2CC2)C(C#N)(C#N)C1(C#N)C#N
active: [1]; at 100.0 µM 78% | [5]; [17] 91% | [5]; at 100.0 µM 91% | [6]; at 100.0 µM 84% | [8]; [17] 70% | [11]; [17] 81% | [11]; at 100.0 µM 84% | [13]; at 100.0 µM 84% | [14]; at 100.0 µM 94% | [15]; [17] 89% | [15]; at 50.0 µM 70.9%
inactive: [1]; at 1.2 µM 2% | [1]; at 3.7 µM 10% | [1]; at 11.0 µM 22% | [1]; at 33.0 µM 45% | [2]; at 1.2 µM -2% | [2]; at 3.7 µM -2% | [2]; at 11.0 µM 5% | [2]; at 33.0 µM 19% | [2]; at 100.0 µM 48% | [3]; at 1.2 µM -1% | [3]; at 3.7 µM 2% | [3]; at 11.0 µM 1% | [3]; at 33.0 µM 9% | [3]; at 100.0 µM 9% | [4]; at 1.2 µM -1% | [4]; at 3.7 µM -2% | [4]; at 11.0 µM 1% | [4]; at 33.0 µM 16% | [4]; at 100.0 µM 63% | [5]; at 1.2 µM -1% | [5]; at 3.7 µM 3% | [5]; [16] -106% | [5]; at 11.0 µM 25% | [5]; at 33.0 µM 66% | [5]; at 50.0 µM 38.1% | [6]; at 1.2 µM 4% | [6]; at 3.7 µM 2% | [6]; [16] -39% | [6]; at 11.0 µM 33% | [6]; at 33.0 µM 36% | [6]; [17] 57% | [6]; at 50.0 µM 41.9% | [7]; at 1.2 µM 4% | [7]; at 3.7 µM 7% | [7]; at 11.0 µM 16% | [7]; at 33.0 µM 29% | [7]; at 100.0 µM 66% | [8]; [16] -48% | [8]; at 50.0 µM 51% | [9]; at 1.2 µM -2% | [9]; at 3.7 µM 8% | [9]; at 11.0 µM 16% | [9]; at 33.0 µM 21% | [9]; at 100.0 µM 53% | [10]; [16] -50% | [10]; [17] 7% | [10]; at 50.0 µM 16.3% | [11]; at 1.2 µM -7% | [11]; at 3.7 µM -2% | [11]; [16] -57% | [11]; at 11.0 µM 19% | [11]; at 33.0 µM 49% | [11]; at 50.0 µM 39.8% | [12]; at 1.2 µM -1% | [12]; at 3.7 µM -2% | [12]; at 11.0 µM -1% | [12]; at 33.0 µM 15% | [12]; at 100.0 µM 69% | [13]; at 1.2 µM 4% | [13]; at 3.7 µM -9% | [13]; at 11.0 µM 9% | [13]; at 33.0 µM 31% | [14]; at 1.2 µM -1% | [14]; at 3.7 µM 6% | [14]; at 11.0 µM 23% | [14]; at 33.0 µM 60% | [15]; [16] -96%

— PubChem BioAssay (NCI)
